In the supplement of paper PMC10849652:
Targets with a hit are over-represented here; the source holds about 8,800 in all. About 0.5% of all pairs of compound and target were hits. A number with no mark means an inactive call.

Tests used:
Experiment in all cases: log2 fold change, soluble protein after heating vs DMSO (PISA); higher = thermal stabilisation; K562 lysate, 10 uM; active = over 0.2 and 3.5 SD of the protein, either way, in both replicates (recomputed)
[1] = compound: NCC(=O)Nc1ccc(-n2nc(C(F)(F)F)cc2-c2ccc3c(ccc4ccccc43)c2)cc1
Summary of the method: (§1)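 K562 pellets were dounce-homogenised in PBS pH 7.4 containing 1 mM MgCl2, and the crude extract, at 1 mg/mL protein, was exposed to 10 μM compound for 30 min. Aliquots were heated for 3 min across 48°C-58°C, pooled, brought to 0.5% NP-40 at 4°C and spun at 21,000xg for 90 min, with the supernatant taken as soluble protein. TMTpro 16plex LC-MS/MS with equalised channel sums quantified that protein. Values are log-two fold changes in thermal stability relative to solvent controls, taken from duplicates.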

[2] = compound: O=C(CCCCCCC(=O)Nc1ccccc1)NO [vorinostat]
Summary of the method: as §1

[3] = compound: O=C(O)c1ccc2c(c1)nc(Nc1cccc(Cl)c1)c1ccncc12 [silmitasertib]
Summary of the method: as §1

[4] = compound: O=C1NC(=O)C(c2cnc3ccccn23)=C1c1cn2c3c(cc(F)cc13)CN(C(=O)N1CCCCC1)CC2
Summary of the method: as §1

[5] = compound: c1cn2cc(-c3ccc4cn[nH]c4c3)nc(Nc3ccc(N4CCOCC4)cc3)c2n1 [entospletinib]
Summary of the method: as §1

UniProt Q15813, sequence (Q15813 whole entry, looked up): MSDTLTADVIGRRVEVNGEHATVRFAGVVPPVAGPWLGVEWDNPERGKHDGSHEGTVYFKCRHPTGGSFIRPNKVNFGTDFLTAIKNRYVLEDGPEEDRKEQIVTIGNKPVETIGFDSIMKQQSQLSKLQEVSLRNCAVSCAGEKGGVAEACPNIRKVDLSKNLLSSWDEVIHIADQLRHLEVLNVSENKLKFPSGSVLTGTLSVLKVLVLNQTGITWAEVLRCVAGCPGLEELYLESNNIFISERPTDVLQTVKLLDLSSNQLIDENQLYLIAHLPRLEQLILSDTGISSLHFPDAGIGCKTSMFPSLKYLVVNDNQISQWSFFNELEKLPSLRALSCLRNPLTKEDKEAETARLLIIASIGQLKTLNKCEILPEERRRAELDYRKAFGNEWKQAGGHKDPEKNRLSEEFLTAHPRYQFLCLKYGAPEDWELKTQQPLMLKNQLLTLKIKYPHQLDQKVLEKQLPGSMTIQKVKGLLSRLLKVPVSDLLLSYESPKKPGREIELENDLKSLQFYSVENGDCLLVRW
UniProt Q9BRZ2, sequence (Q9BRZ2 whole entry, looked up): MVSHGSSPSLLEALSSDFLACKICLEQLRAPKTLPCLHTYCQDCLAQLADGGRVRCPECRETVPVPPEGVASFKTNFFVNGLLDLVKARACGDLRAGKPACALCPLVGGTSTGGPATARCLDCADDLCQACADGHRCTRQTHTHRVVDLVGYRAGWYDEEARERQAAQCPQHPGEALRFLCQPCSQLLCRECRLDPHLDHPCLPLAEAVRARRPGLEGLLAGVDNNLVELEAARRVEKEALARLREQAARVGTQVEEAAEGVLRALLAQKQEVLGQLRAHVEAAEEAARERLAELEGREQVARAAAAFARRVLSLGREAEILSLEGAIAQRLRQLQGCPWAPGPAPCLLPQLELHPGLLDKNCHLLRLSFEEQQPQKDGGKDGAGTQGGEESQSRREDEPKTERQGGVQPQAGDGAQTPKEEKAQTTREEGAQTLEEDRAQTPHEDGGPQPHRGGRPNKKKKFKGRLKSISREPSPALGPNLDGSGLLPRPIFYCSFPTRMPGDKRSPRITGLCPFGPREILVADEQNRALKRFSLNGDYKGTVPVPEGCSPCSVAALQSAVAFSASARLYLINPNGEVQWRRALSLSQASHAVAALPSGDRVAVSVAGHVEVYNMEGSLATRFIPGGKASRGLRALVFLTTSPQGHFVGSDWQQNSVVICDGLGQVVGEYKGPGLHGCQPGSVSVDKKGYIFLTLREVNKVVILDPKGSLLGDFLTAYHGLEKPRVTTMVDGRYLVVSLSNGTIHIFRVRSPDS
UniProt Q04726, sequence (Q04726 whole entry, looked up): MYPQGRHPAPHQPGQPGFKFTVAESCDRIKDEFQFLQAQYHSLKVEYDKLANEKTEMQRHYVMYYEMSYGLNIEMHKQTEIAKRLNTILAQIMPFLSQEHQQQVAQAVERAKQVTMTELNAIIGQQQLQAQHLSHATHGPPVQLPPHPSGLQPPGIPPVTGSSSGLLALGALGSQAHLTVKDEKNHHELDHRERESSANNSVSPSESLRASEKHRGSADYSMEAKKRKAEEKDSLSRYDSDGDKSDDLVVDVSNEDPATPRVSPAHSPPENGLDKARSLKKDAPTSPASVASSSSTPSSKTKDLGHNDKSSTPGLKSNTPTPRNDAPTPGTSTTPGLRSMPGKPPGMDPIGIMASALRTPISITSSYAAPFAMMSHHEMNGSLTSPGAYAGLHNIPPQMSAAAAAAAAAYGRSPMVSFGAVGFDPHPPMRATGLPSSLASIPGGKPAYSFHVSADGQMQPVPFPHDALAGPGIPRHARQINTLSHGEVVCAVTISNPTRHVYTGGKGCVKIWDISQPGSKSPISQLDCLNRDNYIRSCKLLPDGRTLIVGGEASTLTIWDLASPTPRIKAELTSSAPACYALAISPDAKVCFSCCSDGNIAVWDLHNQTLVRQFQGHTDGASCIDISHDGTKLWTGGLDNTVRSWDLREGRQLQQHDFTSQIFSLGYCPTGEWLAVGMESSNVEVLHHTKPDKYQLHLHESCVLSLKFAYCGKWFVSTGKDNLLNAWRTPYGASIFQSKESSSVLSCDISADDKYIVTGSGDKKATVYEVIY
UniProt P21580, sequence (P21580 whole entry, looked up): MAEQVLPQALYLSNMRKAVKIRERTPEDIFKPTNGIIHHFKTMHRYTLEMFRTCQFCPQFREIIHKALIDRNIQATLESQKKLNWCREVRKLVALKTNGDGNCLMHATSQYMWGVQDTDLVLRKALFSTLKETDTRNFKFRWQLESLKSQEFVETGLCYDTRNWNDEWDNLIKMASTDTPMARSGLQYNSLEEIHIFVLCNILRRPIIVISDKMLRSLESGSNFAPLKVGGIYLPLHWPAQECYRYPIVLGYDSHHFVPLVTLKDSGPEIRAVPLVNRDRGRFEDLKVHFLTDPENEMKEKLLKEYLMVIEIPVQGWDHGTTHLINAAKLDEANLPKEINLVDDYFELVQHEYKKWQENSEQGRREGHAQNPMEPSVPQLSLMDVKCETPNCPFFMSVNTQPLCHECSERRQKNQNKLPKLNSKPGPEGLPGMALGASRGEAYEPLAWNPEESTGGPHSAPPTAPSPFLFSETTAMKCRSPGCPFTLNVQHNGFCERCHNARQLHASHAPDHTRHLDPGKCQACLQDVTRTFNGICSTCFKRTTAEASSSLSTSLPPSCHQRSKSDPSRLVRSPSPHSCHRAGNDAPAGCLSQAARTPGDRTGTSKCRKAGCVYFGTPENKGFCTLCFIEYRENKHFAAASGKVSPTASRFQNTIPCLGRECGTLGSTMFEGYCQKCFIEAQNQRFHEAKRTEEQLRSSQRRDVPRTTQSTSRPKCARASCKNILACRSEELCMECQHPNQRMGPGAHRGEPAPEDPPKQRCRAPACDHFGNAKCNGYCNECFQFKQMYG
UniProt Q14CS0, sequence (Q14CS0 whole entry, looked up): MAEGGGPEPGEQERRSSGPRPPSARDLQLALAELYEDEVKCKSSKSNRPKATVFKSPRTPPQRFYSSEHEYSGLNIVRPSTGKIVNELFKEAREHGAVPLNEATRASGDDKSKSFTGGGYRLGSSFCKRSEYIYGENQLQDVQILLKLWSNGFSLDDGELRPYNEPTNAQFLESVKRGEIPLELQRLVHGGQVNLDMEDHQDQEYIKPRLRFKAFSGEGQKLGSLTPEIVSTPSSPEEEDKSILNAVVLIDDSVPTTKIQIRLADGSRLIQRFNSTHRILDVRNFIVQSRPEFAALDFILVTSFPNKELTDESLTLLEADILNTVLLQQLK
UniProt Q9UKE5, sequence (Q9UKE5 whole entry, looked up): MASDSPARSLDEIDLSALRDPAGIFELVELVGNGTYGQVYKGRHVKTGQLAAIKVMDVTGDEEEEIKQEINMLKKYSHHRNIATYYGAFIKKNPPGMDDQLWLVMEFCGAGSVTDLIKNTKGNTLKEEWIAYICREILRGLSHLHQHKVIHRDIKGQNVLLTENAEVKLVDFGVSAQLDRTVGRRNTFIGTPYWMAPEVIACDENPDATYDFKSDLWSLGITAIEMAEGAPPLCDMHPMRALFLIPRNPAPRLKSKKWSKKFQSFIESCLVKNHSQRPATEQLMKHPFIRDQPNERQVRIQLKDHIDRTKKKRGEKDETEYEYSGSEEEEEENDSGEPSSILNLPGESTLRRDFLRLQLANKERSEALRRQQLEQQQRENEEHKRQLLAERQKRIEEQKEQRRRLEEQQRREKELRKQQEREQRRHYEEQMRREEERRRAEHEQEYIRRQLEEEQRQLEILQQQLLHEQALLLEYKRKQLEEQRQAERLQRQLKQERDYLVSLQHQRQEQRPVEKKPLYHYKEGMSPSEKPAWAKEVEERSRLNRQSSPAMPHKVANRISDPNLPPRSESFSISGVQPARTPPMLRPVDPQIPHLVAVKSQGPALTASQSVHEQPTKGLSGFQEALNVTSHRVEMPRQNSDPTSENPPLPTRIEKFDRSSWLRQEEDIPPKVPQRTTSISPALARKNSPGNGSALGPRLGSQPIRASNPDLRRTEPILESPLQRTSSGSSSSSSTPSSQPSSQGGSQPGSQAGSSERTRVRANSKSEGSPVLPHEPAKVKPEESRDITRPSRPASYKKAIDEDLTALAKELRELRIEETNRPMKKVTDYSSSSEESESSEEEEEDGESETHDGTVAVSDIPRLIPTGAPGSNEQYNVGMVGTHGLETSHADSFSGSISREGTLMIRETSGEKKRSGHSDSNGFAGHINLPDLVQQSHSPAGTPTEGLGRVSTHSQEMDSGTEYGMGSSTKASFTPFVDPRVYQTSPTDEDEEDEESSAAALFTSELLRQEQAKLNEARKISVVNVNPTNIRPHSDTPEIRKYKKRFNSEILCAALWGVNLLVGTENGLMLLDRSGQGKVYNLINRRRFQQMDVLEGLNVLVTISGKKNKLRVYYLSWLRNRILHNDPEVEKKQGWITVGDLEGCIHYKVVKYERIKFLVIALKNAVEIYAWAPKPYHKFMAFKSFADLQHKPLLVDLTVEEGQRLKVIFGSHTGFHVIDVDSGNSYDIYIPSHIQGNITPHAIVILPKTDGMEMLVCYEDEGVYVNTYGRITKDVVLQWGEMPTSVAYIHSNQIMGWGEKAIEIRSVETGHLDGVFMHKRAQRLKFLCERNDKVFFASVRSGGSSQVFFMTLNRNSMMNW
UniProt Q6IPR3, sequence (Q6IPR3 whole entry, looked up): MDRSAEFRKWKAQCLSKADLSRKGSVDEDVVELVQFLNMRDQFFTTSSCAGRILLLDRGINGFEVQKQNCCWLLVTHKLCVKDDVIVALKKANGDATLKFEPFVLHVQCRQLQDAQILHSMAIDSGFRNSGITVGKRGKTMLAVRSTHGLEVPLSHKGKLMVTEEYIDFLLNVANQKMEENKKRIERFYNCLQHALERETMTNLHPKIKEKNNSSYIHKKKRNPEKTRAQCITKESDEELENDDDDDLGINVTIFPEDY
UniProt Q9BRN9, sequence (Q9BRN9 whole entry, looked up): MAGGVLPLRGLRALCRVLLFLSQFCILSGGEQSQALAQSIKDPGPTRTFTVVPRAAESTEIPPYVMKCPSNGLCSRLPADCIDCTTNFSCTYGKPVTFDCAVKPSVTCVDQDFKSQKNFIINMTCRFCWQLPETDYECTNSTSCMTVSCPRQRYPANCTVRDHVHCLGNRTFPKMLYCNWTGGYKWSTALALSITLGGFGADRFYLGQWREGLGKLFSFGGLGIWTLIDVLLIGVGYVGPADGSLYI

Target	log2 fold change [1]	log2 fold change [2]	log2 fold change [3]	log2 fold change [4]	log2 fold change [5]
TNIK isoform 4 (UniProt Q9UKE5)	-0.019	-0.135	0.004	-0.114	0.208
TBL3 (UniProt Q12788)	0.015	-0.263 (active)	-0.011	-0.001	-0.023
TRAPPC10 (UniProt P48553)	0.015	-0.248 (active)	0.005	0.049	0
THOC5 (UniProt Q13769)	0.012	-0.077	0.011	0.008	-0.009
UBXN6 (UniProt Q9BZV1)	0.04	-0.28 (active)	0.018	-0.026	-0.009
UFSP2 (UniProt Q9NUQ7)	-0.029	0.342 (active)	0.001	-0.021	-0.012
TRIM56 (UniProt Q9BRZ2)	-0.022	-0.428 (active)	-0.043	-0.016	-0.004
TYW3 (UniProt Q6IPR3)	0.036	-0.694 (active)	0	-0.042	-0.001
TPD52L2 isoform 7 (UniProt O43399)	-0.043	0.148	-0.044	-0.027	-0.016
TRIP13 (UniProt Q15645)	0.002	-0.472 (active)	0.061	-0.002	0.022
TPM3 isoform 2 (UniProt P06753)	-0.032	0.048	0.011	-0.047	-0.029
TOX4 (UniProt O94842)	-0.021	-0.018	-0.037	-0.025	-0.006
TRA2A (UniProt Q13595)	0.009	0.568 (active)	-0.151	0.005	-0.102
TBCE (UniProt Q15813)	-0.029	-0.27 (active)	0.018	-0.025	0.021
TTC12 isoform 2 (UniProt Q9H892)	-0.01	-0.163	0.078	-0.058	-0.03
UBR5 (UniProt O95071)	0.009	-0.234 (active)	0.011	-0.011	-0.006
TRIM44 (UniProt Q96DX7)	0.024	-0.031	0.062	-0.015	-0.051
TUBA4A (UniProt P68366)	0.066	-0.736 (active)	0.077	0.051	-0.045
TENM4 (UniProt Q6N022)	–	–	–	0.143	–
TRPM4 (UniProt Q8TD43)	–	0.161	-0.091	-0.078	–

Target	log2 fold change [1]	log2 fold change [2]	log2 fold change [3]	log2 fold change [4]	log2 fold change [5]
TRAF7 (UniProt Q6Q0C0)	0.052	–	–	0.059	0.058
TCF4 (UniProt P15884)	–	–	–	0.078	-0.074
TMSB4X (UniProt P62328)	–	0.103	-0.076	0.219	-0.158
TXNRD2 isoform 3 (UniProt Q9NNW7)	–	-0.94 (active)	-0.194	–	–
TGFBR1 isoform 2 (UniProt P36897)	–	0	0.076	–	-0.004
UBAP2L isoform 1 (UniProt Q14157)	–	–	–	0.088	–
UBXN2B (UniProt Q14CS0)	0.095	0.085	0.053	–	-0.032
TSPAN3 (UniProt O60637)	-0.124	0.105	-0.056	–	-0.005
TPD52L2 isoform 3 (UniProt O43399)	–	0.258	-0.058	–	–
UBR4 isoform 4 (UniProt Q5T4S7)	-0.145	-0.792 (active)	-0.004	–	0.205
U2AF1L5 (UniProt P0DN76)	–	-0.363	-0.069	–	0.016
TLE3 isoform 5 (UniProt Q04726)	–	0.144	0.019	-0.058	-0.002
TRIM3 (UniProt O75382)	-0.304	-0.055	-0.179	–	-0.056
TASP1 (UniProt Q9H6P5)	–	0.481 (active)	-0.018	0.029	0.21
TNFAIP3 (UniProt P21580)	–	-0.12	-0.003	0.004	0.044
THADA (UniProt Q6YHU6)	0.009	-0.456 (active)	0.013	0.015	0.006
UBE4A isoform 2 (UniProt Q14139)	0.007	-0.257 (active)	0.019	0.029	0.026
TIAL1 isoform 2 (UniProt Q01085)	-0.001	0.041	0.023	-0.049	0.028
TCF20 (UniProt Q9UGU0)	–	-0.067	0.054	-0.056	–
THAP9 (UniProt Q9H5L6)	0.207	–	–	0.09	0.059

Target	log2 fold change [1]	log2 fold change [2]	log2 fold change [3]	log2 fold change [4]	log2 fold change [5]
TEDC1 (UniProt Q86SX3)	–	-0.356 (active)	0.068	-0.012	-0.032
UCP2 (UniProt P55851)	-0.12	–	–	0.035	–
UBAP2L (UniProt F8W726)	0.062	–	–	0.021	–
TMEM154 (UniProt Q6P9G4)	–	–	–	0.008	-0.056
TUBB4A (UniProt P04350)	–	-0.448 (active)	0.065	0.095	-0.056
TMPO isoform 2 (UniProt P42167)	-0.066	–	–	–	0.032
TMEM132A isoform 2 (UniProt Q24JP5)	–	-0.156	0.351	0.227	-0.089
TFPT (UniProt P0C1Z6)	–	0.289	-0.18	–	–
TM2D3 (UniProt Q9BRN9)	–	0.096	0.339	–	-0.184
TUT4 (UniProt Q5TAX3)	0.072	-0.398 (active)	0.018	-0.048	-0.029
UBN1 (UniProt Q9NPG3)	0.048	–	–	-0.463	-0.034
TFPI isoform 2 (UniProt P10646)	0.184	–	–	0.019	–
TEC (UniProt P42680)	-1.05 (active)	–	–	–	0.037
UBAP2, A0A0D9SFI5	–	–	–	-0.094	–
TUBAL3 (UniProt A6NHL2)	0.083	-0.195	0.069	–	-0.026
TNIK isoform 5 (UniProt Q9UKE5)	–	–	–	-0.134	–
TCF3 isoform 2 (UniProt P15923)	–	-0.196	-0.056	0.043	–
TUBGCP5 (UniProt Q96RT8)	-0.029	–	–	0.042	-0.105
